The residual activity is the signal under treatment as a percentage of the control signal.

Test [1] addresses T1, Serine/threonine-protein kinase 17A (Homo sapiens) (UniProt Q9UEE5).
T1 sequence (whole entry): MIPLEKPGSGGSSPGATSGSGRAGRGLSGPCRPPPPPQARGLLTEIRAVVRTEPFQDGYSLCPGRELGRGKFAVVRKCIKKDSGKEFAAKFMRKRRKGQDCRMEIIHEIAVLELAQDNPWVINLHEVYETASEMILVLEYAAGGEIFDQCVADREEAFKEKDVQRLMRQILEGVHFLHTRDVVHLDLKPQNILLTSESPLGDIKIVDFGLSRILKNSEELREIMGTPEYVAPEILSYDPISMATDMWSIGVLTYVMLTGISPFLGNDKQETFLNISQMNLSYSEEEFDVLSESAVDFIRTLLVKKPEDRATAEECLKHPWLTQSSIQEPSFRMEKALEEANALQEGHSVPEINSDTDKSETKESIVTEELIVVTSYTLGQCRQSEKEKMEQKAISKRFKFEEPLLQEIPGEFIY
The following applies: at 10 µM.

Test [2] addresses T2, Dual specificity tyrosine-phosphorylation-regulated kinase 2 (Homo sapiens) (UniProt Q92630).
T2 sequence (whole entry): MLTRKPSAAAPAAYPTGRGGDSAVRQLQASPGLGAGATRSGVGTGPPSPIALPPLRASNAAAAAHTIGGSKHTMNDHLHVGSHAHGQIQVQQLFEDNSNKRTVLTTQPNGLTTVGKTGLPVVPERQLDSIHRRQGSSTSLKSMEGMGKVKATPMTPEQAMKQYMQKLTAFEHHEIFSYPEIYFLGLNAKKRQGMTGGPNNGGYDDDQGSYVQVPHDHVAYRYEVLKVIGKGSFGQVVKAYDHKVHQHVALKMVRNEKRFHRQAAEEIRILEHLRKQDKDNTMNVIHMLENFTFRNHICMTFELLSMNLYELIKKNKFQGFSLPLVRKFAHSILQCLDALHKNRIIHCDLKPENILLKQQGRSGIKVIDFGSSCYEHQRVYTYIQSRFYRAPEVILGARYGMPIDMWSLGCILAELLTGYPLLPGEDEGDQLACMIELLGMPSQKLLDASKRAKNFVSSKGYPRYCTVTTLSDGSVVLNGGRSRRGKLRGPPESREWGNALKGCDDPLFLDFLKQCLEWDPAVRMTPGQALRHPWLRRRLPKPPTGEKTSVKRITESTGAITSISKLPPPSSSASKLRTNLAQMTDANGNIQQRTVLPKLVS
The following applies: at 10 µM.

Test [3] has as its target T3, Ephrin type-A receptor 1 (Homo sapiens) (UniProt P21709).
T3 sequence (whole entry): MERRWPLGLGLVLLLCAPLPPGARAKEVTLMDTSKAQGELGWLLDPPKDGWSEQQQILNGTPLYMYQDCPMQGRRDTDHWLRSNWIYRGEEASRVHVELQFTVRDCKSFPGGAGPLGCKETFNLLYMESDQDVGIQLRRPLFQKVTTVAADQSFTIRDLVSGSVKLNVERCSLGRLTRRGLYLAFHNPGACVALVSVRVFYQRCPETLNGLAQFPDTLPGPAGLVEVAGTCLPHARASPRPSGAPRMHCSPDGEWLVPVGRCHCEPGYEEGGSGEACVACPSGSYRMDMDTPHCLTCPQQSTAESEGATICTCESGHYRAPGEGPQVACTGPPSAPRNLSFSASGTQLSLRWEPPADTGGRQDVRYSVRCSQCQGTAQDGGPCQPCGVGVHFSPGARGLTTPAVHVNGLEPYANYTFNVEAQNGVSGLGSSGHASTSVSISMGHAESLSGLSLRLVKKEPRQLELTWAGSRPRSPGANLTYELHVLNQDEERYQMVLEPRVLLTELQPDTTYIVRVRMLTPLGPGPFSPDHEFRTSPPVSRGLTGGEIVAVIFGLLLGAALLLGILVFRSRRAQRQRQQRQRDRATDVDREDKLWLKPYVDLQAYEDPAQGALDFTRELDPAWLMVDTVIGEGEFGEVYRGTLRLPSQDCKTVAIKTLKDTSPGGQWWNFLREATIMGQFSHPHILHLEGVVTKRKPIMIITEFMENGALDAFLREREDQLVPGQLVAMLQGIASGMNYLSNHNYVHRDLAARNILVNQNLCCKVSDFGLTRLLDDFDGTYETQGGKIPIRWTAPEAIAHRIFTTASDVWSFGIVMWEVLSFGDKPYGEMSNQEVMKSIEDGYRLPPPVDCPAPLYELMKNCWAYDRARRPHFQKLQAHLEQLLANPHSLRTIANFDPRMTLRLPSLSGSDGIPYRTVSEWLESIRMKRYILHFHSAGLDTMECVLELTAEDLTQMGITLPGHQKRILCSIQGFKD
The following applies: at 10 µM.

The target of test [4] is Death-associated protein kinase 1 (Homo sapiens) (UniProt P53355). The following applies: at 10 µM.
Test [5] concerns the target T4, Discoidin domain-containing receptor 2 (Homo sapiens) (UniProt Q16832).
T4 sequence (whole entry): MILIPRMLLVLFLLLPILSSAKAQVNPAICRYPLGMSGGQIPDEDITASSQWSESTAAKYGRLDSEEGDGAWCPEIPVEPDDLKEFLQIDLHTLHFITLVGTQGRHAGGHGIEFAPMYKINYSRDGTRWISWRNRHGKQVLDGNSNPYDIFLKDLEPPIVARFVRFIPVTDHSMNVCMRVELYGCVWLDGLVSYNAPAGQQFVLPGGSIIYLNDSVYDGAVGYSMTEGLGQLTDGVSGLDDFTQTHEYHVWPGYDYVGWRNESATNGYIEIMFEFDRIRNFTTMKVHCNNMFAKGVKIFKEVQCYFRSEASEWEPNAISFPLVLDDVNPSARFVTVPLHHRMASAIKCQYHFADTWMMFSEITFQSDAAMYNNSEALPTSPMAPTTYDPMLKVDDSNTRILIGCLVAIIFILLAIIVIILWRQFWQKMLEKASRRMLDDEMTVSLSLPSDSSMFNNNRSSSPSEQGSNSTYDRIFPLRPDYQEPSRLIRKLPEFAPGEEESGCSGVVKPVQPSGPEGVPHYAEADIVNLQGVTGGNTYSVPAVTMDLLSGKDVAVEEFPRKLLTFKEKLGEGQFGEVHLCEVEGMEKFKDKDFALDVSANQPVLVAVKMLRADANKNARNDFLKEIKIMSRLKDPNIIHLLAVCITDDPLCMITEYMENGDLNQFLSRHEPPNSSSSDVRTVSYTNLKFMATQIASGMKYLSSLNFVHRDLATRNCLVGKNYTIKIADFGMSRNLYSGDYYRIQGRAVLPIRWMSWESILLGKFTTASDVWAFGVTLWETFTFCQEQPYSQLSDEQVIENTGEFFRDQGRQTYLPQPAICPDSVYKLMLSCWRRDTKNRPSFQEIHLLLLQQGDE
The following applies: at 1 µM.

Test [6] has as its target T5, Myotonin-protein kinase (Homo sapiens) (UniProt Q09013).
T5 sequence (whole entry): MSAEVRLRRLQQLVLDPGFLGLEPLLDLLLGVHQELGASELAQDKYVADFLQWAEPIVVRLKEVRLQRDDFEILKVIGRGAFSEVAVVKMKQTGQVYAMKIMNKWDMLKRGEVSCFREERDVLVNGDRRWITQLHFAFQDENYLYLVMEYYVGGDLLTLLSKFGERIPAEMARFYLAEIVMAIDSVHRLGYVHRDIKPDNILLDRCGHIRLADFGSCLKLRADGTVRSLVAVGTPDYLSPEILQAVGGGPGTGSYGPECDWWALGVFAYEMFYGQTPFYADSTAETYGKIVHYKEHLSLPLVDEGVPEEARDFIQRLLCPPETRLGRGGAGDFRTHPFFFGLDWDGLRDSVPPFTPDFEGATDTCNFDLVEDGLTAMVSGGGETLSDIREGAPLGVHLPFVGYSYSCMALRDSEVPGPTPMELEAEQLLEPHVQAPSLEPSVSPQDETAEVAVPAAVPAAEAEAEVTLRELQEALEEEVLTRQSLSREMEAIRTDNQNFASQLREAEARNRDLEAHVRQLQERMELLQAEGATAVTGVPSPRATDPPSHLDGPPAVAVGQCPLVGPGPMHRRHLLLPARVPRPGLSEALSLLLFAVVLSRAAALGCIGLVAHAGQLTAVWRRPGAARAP
The following applies: at 1 µM.

In test [7] the target is T5, Myotonin-protein kinase (Homo sapiens). The following applies: at 10 µM.
Test [8] deals with T1, Serine/threonine-protein kinase 17A (Homo sapiens). The following applies: at 1 µM.
Test [9] concerns the target Epidermal growth factor receptor (Homo sapiens) (UniProt P00533). The following applies: at 1 µM.
Test [10] has the same target. The following applies: at 10 µM.
Test [11] has as its target T6, Ephrin type-A receptor 3 (Homo sapiens) (UniProt P29320).
T6 sequence (whole entry): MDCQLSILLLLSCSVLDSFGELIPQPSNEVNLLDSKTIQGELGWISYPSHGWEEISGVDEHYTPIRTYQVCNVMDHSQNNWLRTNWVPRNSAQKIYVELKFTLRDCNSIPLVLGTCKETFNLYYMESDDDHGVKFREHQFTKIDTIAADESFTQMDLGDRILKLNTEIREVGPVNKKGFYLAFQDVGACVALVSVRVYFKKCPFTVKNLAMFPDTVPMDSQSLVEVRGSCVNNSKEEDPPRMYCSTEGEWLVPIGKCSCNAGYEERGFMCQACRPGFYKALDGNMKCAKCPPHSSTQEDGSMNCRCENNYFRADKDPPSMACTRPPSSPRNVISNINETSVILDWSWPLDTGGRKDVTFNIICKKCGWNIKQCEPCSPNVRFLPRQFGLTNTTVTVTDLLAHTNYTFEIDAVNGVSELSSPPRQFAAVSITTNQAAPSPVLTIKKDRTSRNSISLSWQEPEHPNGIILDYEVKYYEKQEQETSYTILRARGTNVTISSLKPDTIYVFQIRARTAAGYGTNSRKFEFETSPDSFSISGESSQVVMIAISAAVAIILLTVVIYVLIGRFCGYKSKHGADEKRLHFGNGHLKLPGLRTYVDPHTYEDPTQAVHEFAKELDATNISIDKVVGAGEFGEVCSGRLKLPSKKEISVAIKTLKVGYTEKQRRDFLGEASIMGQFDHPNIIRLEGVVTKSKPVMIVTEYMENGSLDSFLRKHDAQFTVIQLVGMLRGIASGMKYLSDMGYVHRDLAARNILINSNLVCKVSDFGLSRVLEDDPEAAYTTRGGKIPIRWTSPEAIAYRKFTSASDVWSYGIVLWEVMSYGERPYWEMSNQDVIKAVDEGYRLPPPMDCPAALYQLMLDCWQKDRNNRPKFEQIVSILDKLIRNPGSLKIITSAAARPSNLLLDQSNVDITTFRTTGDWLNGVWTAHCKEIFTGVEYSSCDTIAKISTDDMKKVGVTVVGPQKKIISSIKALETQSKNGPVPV
The following applies: at 1 µM.

Test [12] has as its target T2, Dual specificity tyrosine-phosphorylation-regulated kinase 2 (Homo sapiens). The following applies: at 1 µM.
For test [13], the target named is Death-associated protein kinase 2 (Homo sapiens) (UniProt Q9UIK4). The following applies: at 1 µM.
Test [14] shares this target. The following applies: at 10 µM.
Test [15] has as its target T7, Serine/threonine-protein kinase DCLK2 (Homo sapiens) (UniProt Q8N568).
T7 sequence (whole entry): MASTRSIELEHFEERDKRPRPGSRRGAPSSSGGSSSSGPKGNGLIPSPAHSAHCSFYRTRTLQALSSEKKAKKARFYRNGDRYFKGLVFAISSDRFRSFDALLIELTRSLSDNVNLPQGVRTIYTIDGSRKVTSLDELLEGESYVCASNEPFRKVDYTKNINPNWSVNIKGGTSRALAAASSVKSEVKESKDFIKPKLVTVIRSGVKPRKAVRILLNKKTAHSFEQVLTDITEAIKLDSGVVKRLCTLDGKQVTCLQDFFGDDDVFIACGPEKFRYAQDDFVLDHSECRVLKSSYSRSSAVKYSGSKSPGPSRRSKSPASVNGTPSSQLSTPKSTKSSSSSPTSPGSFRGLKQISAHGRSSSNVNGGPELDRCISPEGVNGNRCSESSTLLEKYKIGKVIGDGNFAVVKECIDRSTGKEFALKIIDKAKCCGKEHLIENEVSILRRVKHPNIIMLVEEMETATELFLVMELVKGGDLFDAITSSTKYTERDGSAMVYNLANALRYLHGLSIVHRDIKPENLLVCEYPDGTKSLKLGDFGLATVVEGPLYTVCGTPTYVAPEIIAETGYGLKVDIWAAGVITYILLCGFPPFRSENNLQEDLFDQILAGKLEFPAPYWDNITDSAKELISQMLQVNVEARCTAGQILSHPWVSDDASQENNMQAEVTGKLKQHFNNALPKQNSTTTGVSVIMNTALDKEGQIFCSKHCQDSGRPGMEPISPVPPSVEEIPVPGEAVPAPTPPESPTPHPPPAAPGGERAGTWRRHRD
The following applies: at 1 µM.

The target in test [16] is T7, Serine/threonine-protein kinase DCLK2 (Homo sapiens). The following applies: at 10 µM.

Sequence of Epidermal growth factor receptor (Homo sapiens) (P00533 whole entry): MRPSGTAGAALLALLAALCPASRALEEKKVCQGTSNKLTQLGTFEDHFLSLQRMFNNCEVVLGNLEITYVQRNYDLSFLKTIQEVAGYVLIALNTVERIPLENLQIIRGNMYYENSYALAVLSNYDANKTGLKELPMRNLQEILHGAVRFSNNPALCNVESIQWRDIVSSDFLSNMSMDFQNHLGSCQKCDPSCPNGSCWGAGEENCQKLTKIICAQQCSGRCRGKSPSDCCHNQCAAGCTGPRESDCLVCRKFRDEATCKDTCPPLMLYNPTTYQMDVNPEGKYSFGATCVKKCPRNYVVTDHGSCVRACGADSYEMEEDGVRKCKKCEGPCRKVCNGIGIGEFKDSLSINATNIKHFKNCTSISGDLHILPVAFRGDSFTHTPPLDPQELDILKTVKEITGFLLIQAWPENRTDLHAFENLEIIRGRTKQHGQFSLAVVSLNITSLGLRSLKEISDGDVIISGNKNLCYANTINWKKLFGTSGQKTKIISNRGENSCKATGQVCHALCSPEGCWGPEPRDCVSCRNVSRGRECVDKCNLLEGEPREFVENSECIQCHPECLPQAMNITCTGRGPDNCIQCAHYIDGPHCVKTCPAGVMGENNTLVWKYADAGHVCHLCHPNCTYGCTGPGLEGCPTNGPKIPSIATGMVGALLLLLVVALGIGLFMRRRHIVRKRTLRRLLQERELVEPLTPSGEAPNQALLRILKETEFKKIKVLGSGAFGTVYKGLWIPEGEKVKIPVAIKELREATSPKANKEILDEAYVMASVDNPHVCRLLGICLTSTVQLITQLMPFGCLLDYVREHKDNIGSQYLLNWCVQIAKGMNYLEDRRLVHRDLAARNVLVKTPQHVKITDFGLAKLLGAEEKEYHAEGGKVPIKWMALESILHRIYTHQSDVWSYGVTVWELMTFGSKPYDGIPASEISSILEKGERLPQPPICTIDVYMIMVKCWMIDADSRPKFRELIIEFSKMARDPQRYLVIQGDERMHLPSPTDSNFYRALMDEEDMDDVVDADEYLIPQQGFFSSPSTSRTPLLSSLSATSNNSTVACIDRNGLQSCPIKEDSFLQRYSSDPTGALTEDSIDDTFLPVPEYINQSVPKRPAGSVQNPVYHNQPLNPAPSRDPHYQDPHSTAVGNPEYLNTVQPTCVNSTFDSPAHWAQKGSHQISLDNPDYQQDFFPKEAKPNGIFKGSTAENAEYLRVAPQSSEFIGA
Sequence of Death-associated protein kinase 2 (Homo sapiens) (Q9UIK4 whole entry, looked up): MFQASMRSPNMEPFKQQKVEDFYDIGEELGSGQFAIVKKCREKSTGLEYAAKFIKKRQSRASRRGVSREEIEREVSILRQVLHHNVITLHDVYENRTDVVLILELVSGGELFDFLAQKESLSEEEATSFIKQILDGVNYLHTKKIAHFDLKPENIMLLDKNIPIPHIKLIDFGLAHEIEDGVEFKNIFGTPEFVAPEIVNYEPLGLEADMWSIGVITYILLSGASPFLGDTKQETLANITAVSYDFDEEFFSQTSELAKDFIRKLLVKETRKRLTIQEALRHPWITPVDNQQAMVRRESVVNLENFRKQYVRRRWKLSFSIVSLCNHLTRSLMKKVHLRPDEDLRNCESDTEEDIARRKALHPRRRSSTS
Sequence of Death-associated protein kinase 1 (Homo sapiens) (P53355 whole entry, looked up, the tested form may be a part): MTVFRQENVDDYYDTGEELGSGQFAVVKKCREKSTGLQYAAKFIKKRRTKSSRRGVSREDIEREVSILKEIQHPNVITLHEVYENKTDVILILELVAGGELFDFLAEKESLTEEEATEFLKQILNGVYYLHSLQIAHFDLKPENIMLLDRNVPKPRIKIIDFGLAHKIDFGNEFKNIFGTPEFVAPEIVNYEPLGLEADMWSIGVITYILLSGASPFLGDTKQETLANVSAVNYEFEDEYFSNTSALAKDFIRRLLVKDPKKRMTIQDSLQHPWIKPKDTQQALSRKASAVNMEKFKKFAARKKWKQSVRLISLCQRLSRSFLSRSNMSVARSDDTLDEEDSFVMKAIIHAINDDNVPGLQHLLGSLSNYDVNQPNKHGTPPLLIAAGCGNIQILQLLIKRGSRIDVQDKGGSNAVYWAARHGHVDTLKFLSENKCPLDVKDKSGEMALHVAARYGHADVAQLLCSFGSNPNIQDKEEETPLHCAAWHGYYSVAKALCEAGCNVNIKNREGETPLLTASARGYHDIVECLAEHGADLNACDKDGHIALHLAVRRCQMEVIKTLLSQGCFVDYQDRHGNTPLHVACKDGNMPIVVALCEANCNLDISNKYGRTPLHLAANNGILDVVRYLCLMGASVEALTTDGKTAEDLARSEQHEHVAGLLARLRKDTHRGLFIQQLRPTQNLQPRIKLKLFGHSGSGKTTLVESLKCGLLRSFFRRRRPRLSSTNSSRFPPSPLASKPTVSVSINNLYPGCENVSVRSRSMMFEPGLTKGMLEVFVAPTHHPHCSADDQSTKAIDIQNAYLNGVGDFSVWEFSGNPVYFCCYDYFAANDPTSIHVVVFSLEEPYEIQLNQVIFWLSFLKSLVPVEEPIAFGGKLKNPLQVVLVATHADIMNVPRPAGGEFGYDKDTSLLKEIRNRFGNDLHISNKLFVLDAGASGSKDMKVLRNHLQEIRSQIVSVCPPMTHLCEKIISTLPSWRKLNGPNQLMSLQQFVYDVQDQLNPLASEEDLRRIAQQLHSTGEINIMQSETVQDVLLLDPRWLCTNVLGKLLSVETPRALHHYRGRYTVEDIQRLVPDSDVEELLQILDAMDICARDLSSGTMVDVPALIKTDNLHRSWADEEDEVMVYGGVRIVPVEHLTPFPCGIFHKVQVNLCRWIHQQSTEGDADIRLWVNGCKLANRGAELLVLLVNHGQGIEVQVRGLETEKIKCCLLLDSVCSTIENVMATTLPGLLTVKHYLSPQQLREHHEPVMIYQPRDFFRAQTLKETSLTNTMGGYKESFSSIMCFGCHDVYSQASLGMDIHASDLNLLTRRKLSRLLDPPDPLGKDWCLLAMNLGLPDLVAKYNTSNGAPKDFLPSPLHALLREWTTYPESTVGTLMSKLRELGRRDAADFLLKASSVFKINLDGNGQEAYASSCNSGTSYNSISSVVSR

Turning to `NC(=O)c1cccc(-c2cc(Nc3ccc(OC(F)(F)F)cc3)ncn2)c1`, the residual activity in test [1] was 145%; in [2], 91%; in test [3] it was 96%.
As to `COc1ccc(COc2ccc(Cc3cnc(N)nc3N)cc2OC)cc1`, the residual activity stood at 82% in test [4]; 112% in test [5]; 115% in test [6]; 139% in test [7]; 112% in [8]; 112% in [1]. Also, the residual activity in test [9] worked out at 112%; in test [10], 114%; in [3], 77%; in [11], 108%.
As for `N#C/C(=C1/Nc2ccccc2S1)c1ccnc(NCCc2cccnc2)n1`, the residual activity turned out to be 78% in [7]; 60% in [8]; 37% in test [1]; 19% in test [12]; 2% in [2].
Regarding `COc1cc2c(cc1OC)-c1n[nH]c(Nc3cccc(F)c3)c1C2`, the residual activity in test [13] is 99%; in test [14], 107%; in test [15], 109%; in [16] it was 132%; in test [7] it was 136%; in test [1] it was 53%. Besides, the residual activity in test [3] was 34%; in test [11] it was 83%.

The record behind these values is ChEMBL document CHEMBL2218924, “A broad activity screen in support of a chemogenomic map for kinase signalling research and drug discovery” (Biochem J, 2013).
